Experimental findings from PubChem BioAssay are described below.

SMILES strings stand for the structures. Where “and” joins values, the source holds several entries; their conditions need not be identical. Identical values can stand only once. Calls of active or inactive are those of the source.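 The calls were made as follows, unless noted: active = compounds killing one labelled cell type while sparing the other, by normalised counts and ratio limits, not self-fluorescent; inactive = the rest.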

Assay [1] in a line: liver-stage malaria parasite growth inhibition, primary screen, cell-based, HepG2, luciferase luminescence, HepG2 viability (AID 624349; in the data active = parasite load remaining mostly below about 12%, no sharp cut-off; inactive = mostly above about 10%;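 also: 100% = mean of DMSO negative control wells on the same plate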). The following applies: P. berghei liver stage in HepG2, luciferase luminescence, concentration not given here; parasite load remaining: stronger effect = lower value; viability: measured here: HepG2 viability without parasites.
Assay [2] in a line: differential killing of epithelial or mesenchymal cells, primary screen, imaging, PC-3E GFP, TEM4-18 mCherry, co-culture (AID 1345086).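 As to all read-outs here: cells exposed to compound for 72 h before imaging.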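 As to red/green cell ratio (normalised): normalised mesenchymal count divided by normalised epithelial count so high means epithelial killing.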 The following applies: imaging cell counts, at 1 µM; for red/green cell ratio (normalised): actives lie on both sides, counts scaled to control wells, 1 = unselective.
Assay [3] is described as follows: sensitizers of A549 cells to miR-34 induction, primary screen, imaging, A549 dox-inducible miR-34, nuclei and caspase counts (AID 1347080;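 active = compounds whose cell count with miR-34 switched on is under 0.7 times the count with it off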). Conditions: A549 miR-34 inducible, Hoechst nuclei count, 48 h.
Assay [4] has as its target Mitogen-activated protein kinase 7 (Homo sapiens) (UniProt Q13164). Description: ERK5 transactivation activators in reporter cells, primary screen, cell-based, HTS (AID 1508626;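 active = luciferase signal above three times the same-plate solvent-only control wells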;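 also: luciferase driven by Gal4-ERK5 fusion binding five Gal4 sites before minimal TATA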). Conditions: HeLa Gal4-ERK5 transactivation, 18 h, at 5 µM, stronger effect = higher value.
In assay [5] the target is NAD(+) hydrolase SARM1 (Homo sapiens) (UniProt Q6SZW1). Briefly: SARM1 TIR NADase inhibitors, cell lysate, NAD-Glo luminescence (AID 1508614;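 active = compound whose remaining NAD level is above about 45 nM, limit read from the data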;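 also: higher remaining NAD means stronger inhibition of SARM1 NADase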). Conditions: SAM-TIR HEK293T lysate NADase, at 1 µM, stronger effect = higher value.
Where [6] appears, read: measured here: epithelial PC-3E GFP cell survival.
The mark [7] stands for this setting: measured here: mesenchymal TEM4-18 mCherry cell survival.
Where [8] appears, read: stronger effect = lower value, cell number ratio, induced over uninduced.
Where [9] appears, read: measured here: relative caspase fold change +Dox/-Dox.
The mark [10] stands for this setting: measured here: total cells with miR-34 induction, stronger effect = lower value.
The mark [11] stands for this setting: measured here: total cells without miR-34 induction.

NAD(+) hydrolase SARM1 (Homo sapiens), sequence (Q6SZW1 whole entry, looked up): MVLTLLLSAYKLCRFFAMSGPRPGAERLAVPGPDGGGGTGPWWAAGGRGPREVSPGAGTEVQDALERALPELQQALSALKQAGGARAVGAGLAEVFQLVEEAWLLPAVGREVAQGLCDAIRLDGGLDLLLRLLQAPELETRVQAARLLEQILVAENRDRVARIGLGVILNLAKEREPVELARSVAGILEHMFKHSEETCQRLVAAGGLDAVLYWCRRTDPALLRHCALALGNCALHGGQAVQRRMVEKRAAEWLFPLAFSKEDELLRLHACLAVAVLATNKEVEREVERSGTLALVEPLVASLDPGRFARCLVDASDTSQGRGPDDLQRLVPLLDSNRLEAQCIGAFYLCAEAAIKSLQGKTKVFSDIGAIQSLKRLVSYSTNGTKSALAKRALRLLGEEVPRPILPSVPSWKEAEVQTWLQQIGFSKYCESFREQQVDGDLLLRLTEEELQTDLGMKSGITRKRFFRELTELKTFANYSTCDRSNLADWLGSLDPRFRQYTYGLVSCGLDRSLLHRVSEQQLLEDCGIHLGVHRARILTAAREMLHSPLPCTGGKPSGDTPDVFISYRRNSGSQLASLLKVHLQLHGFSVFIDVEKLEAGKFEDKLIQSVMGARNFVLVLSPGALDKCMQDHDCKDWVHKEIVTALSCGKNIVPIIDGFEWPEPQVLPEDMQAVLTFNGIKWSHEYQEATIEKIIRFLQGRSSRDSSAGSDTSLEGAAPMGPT
Mitogen-activated protein kinase 7 (Homo sapiens), sequence (Q13164 whole entry, looked up, the tested form may be a part): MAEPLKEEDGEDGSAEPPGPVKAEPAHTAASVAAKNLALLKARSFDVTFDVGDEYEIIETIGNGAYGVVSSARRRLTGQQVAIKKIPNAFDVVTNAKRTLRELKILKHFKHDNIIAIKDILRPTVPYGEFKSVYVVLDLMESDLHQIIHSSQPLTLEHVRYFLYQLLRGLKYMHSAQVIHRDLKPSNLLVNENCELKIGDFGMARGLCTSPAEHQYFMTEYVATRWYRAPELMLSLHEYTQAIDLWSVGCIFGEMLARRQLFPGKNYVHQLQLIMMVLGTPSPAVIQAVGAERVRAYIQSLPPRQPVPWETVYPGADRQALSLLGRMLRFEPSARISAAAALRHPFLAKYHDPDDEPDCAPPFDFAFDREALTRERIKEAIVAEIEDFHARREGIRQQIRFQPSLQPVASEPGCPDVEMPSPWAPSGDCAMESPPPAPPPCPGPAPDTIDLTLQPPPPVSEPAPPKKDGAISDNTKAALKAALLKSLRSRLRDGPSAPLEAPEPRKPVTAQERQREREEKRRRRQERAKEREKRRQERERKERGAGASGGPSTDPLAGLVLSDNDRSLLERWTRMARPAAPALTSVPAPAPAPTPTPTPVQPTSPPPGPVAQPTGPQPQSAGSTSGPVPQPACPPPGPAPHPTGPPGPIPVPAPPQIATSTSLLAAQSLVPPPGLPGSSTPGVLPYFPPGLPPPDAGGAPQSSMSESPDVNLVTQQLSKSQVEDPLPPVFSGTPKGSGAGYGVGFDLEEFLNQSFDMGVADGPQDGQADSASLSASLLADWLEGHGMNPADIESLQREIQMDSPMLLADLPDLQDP

In the case of `CC(C)(CO)C(O)C(=O)NCCCO` (centres undefined), the parasite load remaining in assay [1] was 56.4% (inactive). Besides, the viability in assay [1] is 105%. For the same molecule, the red/green cell ratio (normalised) in assay [2] is 1.08 (inactive) and 0.9 (inactive). The normalised cell number in assay [2] (setting [6]) is 1.14 and 1.02; in assay [2] (setting [7]) it was 1.23 and 0.92. The fold change in assay [3] (setting [8]) was 0.911 (inactive); in assay [3] (setting [9]), 4.72. Also, the cell count in assay [3] (setting [10]) was 11800; in assay [3] (setting [11]), 13000. Besides, in assay [4], the luciferase signal is 68 AU (inactive).
Regarding `O=C(O)C1CSCN1` (centres undefined), in assay [2], the red/green cell ratio (normalised) is 0.88 (inactive). The normalised cell number in assay [2] (setting [6]) was determined as 1.25; in assay [2] (setting [7]) it was 1.1. Also, the values for the fold change in assay [3] (setting [8]) and in assay [3] (setting [9]) were 0.957 (inactive) and 0.618, respectively. The cell count in assay [3] (setting [10]) is 9140; in assay [3] (setting [11]), 9550. For the same molecule, the remaining NAD in assay [5] is 10 nM (inactive).
Turning to `C[N+](C)(C)C[C@H](O)CC(=O)[O-]`, the parasite load remaining in assay [1] is 53.1% (inactive). Also, in assay [1], the viability stood at 99.7%. Moreover, the red/green cell ratio (normalised) in assay [2] was 1.04 (inactive). The normalised cell number in assay [2] (setting [6]) stood at 0.94; in assay [2] (setting [7]), 0.98. The results for the fold change in assay [3] (setting [8]) and in assay [3] (setting [9]) were 0.867 (inactive) and 4.08, respectively. Besides, the cell count was 11500 in assay [3] (setting [10]) and 13200 in assay [3] (setting [11]). The remaining NAD in assay [5] is 10 nM (inactive). For the same molecule, the luciferase signal in assay [4] is 32 AU (inactive).
For the molecule `CN(C)c1cnccn1`, the red/green cell ratio (normalised) in assay [2] was 1.02 (inactive). For the same molecule, the normalised cell number in assay [2] (setting [6]) was 0.95; in assay [2] (setting [7]) it was 0.97. Moreover, the fold change was 0.783 (inactive) in assay [3] (setting [8]) and 1.07 in assay [3] (setting [9]). The cell count in assay [3] (setting [10]) is 6710; in assay [3] (setting [11]), 8560. In assay [5], the remaining NAD is 10 nM (inactive).
With `O=C(O)CC(O)(CC(=O)O)C(=O)O`, the parasite load remaining in assay [1] was 61.3% (inactive). The viability in assay [1] stood at 186%. The red/green cell ratio (normalised) in assay [2] is 1 (inactive). In addition, the normalised cell number in assay [2] (setting [6]) and in assay [2] (setting [7]) was 1.06 in each case. Besides, the fold change was 0.829 (inactive) in assay [3] (setting [8]) and 6.46 in assay [3] (setting [9]). In addition, the cell count stood at 11100 in assay [3] (setting [10]) and 13400 in assay [3] (setting [11]). In addition, in assay [5], the remaining NAD is 10 nM (inactive). Besides, in assay [4], the luciferase signal is 52 AU (inactive).
`C=CCCCCCCCCC(=O)[O-].C=CCCCCCCCCC(=O)[O-].[Zn+2]`: in assay [1], the parasite load remaining was 88.8% (inactive). Moreover, in assay [1], the viability stood at 94.5%. For the same molecule, in assay [2], the red/green cell ratio (normalised) was 1.08 (inactive). For the same molecule, the results for the normalised cell number in assay [2] (setting [6]) and in assay [2] (setting [7]) were 0.98 and 1.05, respectively. The values for the fold change in assay [3] (setting [8]) and in assay [3] (setting [9]) were 0.86 (inactive) and 4.55, respectively. For the same molecule, the figures for the cell count in assay [3] (setting [10]) and in assay [3] (setting [11]) were 11700 and 13600, respectively. In assay [5], the remaining NAD was 10 nM (inactive). Moreover, the luciferase signal in assay [4] is 48 AU (inactive).
With `CCOC(=O)COc1ccc2c(=O)cc(-c3ccccc3)oc2c1`, the red/green cell ratio (normalised) in assay [2] is 0.96 (inactive). Besides, the normalised cell number in assay [2] (setting [6]) came to 0.88; in assay [2] (setting [7]) it was 0.85. Besides, the fold change in assay [3] (setting [8]) was 0.922 (inactive); in assay [3] (setting [9]), 0.974. The cell count stood at 8170 in assay [3] (setting [10]) and 8860 in assay [3] (setting [11]). The remaining NAD in assay [5] is 10 nM (inactive).
Consider `CCC1(C)OC(=O)N(C)C1=O` (centres undefined), for which, in assay [2], the red/green cell ratio (normalised) is 0.84 (inactive). Further, the results for the normalised cell number in assay [2] (setting [6]) and in assay [2] (setting [7]) were 1.08 and 0.91, respectively. Moreover, the fold change in assay [3] (setting [8]) is 0.92 (inactive); in assay [3] (setting [9]) it was 0.865. In addition, the cell count in assay [3] (setting [10]) was determined as 7860; in assay [3] (setting [11]), 8540. The remaining NAD in assay [5] was 10 nM (inactive). For the same molecule, the luciferase signal in assay [4] is 16 AU (inactive).
Regarding `CC(O)CC(C)(C)O` (centres undefined), the red/green cell ratio (normalised) in assay [2] was 0.94 (inactive). Further, the normalised cell number is 1 in assay [2] (setting [6]) and 0.94 in assay [2] (setting [7]). In addition, the fold change in assay [3] (setting [8]) is 0.91 (inactive); in assay [3] (setting [9]), 0.891. Also, the values for the cell count in assay [3] (setting [10]) and in assay [3] (setting [11]) were 8730 and 9590, respectively. The remaining NAD in assay [5] is 10 nM (inactive).
